Test results as given in PubChem BioAssay (Tox21).
Results filed as inconclusive are left out. Where a call stands in place of a potency, no number is given. A number with no mark means an inactive call. Activity calls are given as the source filed them. Unless noted, calls follow the shape of the dose curve; as a rule, active = well fitted curve in the direction sought with a large enough effect in the repeat runs; inconclusive = weak or mixed curves; inactive = no such curve, though single readings can be large; an effect the other way counts as inactive or inconclusive.

Tests used:
[1] = qHTS assay to identify small molecule agonists of the endoplasmic reticulum stress response signaling pathway (AID 1159516; active = well fitted activation curve with a large enough effect in the signal ratio in the repeat runs, not every such curve was filed as active; the % refers to the signal ratio; also: potency is read from the fitted curve at half-maximal effect)
Method in brief: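 Tox21 10K library screened in quantitative HTS format on ESRE-bla HeLa cells, a beta-lactamase reporter under ER stress response element control; 5 hr treatment, FRET read.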

[2] = qHTS assay to identify small molecule agonists of the endoplasmic reticulum stress response signaling pathway - cell viability counter screen (AID 1159517; calls by dose curve; also: nearly all actives have a fitted effect of over 50% in size; also: potency is read from the fitted curve at half-maximal effect)
Method in brief: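 HeLa cells carrying an ESRE-driven beta-lactamase reporter receive compound for 5 hr at 37 C. Cell viability is then gauged with CellTiter-Glo by luminescence, 30 min at room temperature.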

[3] = qHTS assay to identify small molecule antagonists of the retinoid-related orphan receptor gamma (ROR-gamma) signaling pathway - cell viability counter screen (AID 1159520); also: nearly all actives have a fitted effect of over 50% in size; also: potency is read from the fitted curve at half-maximal effect
Method in brief: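 Cytotoxicity was read from cellular ATP (CellTiter-Glo luminescence) after 16 hr at 37 C with 1 uM doxycycline induction. The inducer was added 2 hr after compound transfer to Tet-on ROR gamma CHO cells.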

[4] = target: Nuclear receptor ROR-gamma (Homo sapiens) (UniProt P51449); test: qHTS assay to identify small molecule antagonists of the retinoid-related orphan receptor gamma (ROR-gamma) signaling pathway (AID 1159521; also: nearly all actives have a fitted effect of over 50% in size; also: potency is read from the fitted curve at half-maximal effect)
Method in brief: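 Test compounds were applied to Tet-on RORγ CHO cells 2 h ahead of doxycycline hyclate (1 uM final). Luciferase reporter activity was quantified by luminescence after 16 h at 37 C and 5% CO2.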

[5] = qHTS assay to identify small molecule agonists of the AP-1 signaling pathway - cell viability counter screen (AID 1159525; calls by dose curve; also: nearly all actives have a fitted effect of over 55% in size; also: potency is read from the fitted curve at half-maximal effect)
Method in brief: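 Luminescent ATP readout (Cell Titer Glo, 30 min RT), normalised to DMSO and tetra n-octyl ammonium bromide controls. Cells were ME-180 AP-1-bla in 0.5% dialyzed FBS Opti-MEM, with a 5 h, 37 °C compound exposure.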

[6] = qHTS assay to identify small molecule agonists of the RXR signaling pathway - cell viability counter screen (AID 1159529); also: nearly all actives have a fitted effect of over 50% in size; also: potency is read from the fitted curve at half-maximal effect
Method in brief: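 Compounds dissolved in DMSO were pinned onto HEK 293T cells carrying a beta-lactamase reporter under RXR-alpha control and incubated 16 hr. Cytotoxicity was then quantified by CellTiter-Glo luminescence.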

[7] = qHTS assay to identify small molecule antagonists of the retinoid acid receptor (RAR) signaling pathway - cell viability counter screen (AID 1159551); also: nearly all actives have a fitted effect of over 35% in size
Method in brief: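 Cytotoxicity counter screen in C3RL4 cells: 6 h compound exposure with 1 uM retinol (final), viability from cellular ATP by luminescence.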

[8] = qHTS assay to identify small molecule antagonists of the retinoic acid receptor (RAR) signaling pathway (AID 1159552; also: nearly all actives have a fitted effect of over 50% in size; also: potency is read from the fitted curve at half-maximal effect)
Method in brief: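 Test chemicals and DMSO controls were pin-transferred onto C3RL4 cells a day after seeding; retinol (1 uM final) followed at once. Luminescent reporter output was quantified after 6 hr of co-incubation and 30 min with detection reagent.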

[9] = qHTS assay to identify small molecule agonists of the retinoic acid receptor (RAR) signaling pathway (AID 1159553); also: potency is read from the fitted curve at half-maximal effect
Method in brief: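 Agonist activity was scored in C3RL4 cells bearing a retinoic acid response element luciferase construct. Cells were treated with compounds for 6 hr at 37 C, and luciferase signal was measured as luminescence.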

[10] = qHTS assay to identify small molecule antagonists of the estrogen related receptor (ERR) signaling pathway from Tox21 library - cell viability counter screen (AID 1224834); also: nearly all actives have a fitted effect of over 30% in size; also: potency is read from the fitted curve at half-maximal effect
Method in brief: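 Cytotoxicity of test substances is gauged in the same ERR cells used for the antagonist screen, after 17.5 h of compound treatment at 37 C, by CellTiter-Fluor fluorescence measured after 30 min.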

[11] = target: Luciferin 4-monooxygenase (Photinus pyralis) (UniProt P08659); test: qHTS assay to identify small molecule inhibitors of firefly luciferase (AID 1224835); also: nearly all actives have a fitted effect of over 25% in size; also: potency is read from the fitted curve at half-maximal effect
Method in brief: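 Inhibition of purified Photinus luciferase is measured by luminescence. Substrate levels (D-luciferin, ATP) sit at their KM values. Each compound is tested in a concentration series.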

[12] = qHTS assay to identify small molecule agonists of the constitutive androstane receptor (CAR) signaling pathway - cell viability counter screen (AID 1224836); also: nearly all actives have a fitted effect of over 45% in size; also: potency is read from the fitted curve at half-maximal effect
Method in brief: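 23 h treatment, 37 C, 5% CO2. Cell line: HepG2 stably expressing hCAR with a CYP2B6-2.2kb construct. Co-treatment: PK11195, 0.75 uM final. Read-out: CellTiter-Fluor fluorescence intensity.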

[13] = qHTS assay to identify small molecule agonists of the AP-1 signaling pathway (AID 1159526; calls by dose curve)
[14] = target: Retinoic acid receptor RXR-alpha (Homo sapiens) (UniProt P19793); test: qHTS assay to identify small molecule agonists of the RXR signaling pathway (AID 1159527; calls by dose curve; also: nearly all actives have a fitted effect of over 35% in size)
Method in brief: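 Using 9-cis retinoic acid as the reference agonist, chemicals were tested in HEK 293T cells […] for 16 hr; substrate loading lasted 2 hr at room temperature.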

[15] = qHTS assay to identify small molecule antagonists of the estrogen related receptor (ERR) signaling pathway - cell viability counter screen (AID 1224818);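 also: series mostly up to about 46 µM; viability measured after 17.5 h of compound exposure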
Method in brief: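 Cells carrying the ERR pathway reporter were seeded and incubated for 6 hours before compound addition. After a 17.5-hour exposure at 37 C, live-cell protease activity was measured by CellTiter-Fluor fluorescence following 30 minutes of incubation.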

[16] = qHTS assay to identify small molecule antagonists of the estrogen related receptor signaling pathway with the pleiotropic PPARgamma coactivator (PGC) cell viability counter screen (AID 1224822;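 also: series mostly up to about 46 µM; viability read after 17.5 h compound exposure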)
Method in brief: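 Seed PGC/ERR cells (2,000/well); incubate 6 h at 37 C/5% CO2; pin-transfer compounds in DMSO; incubate 17.5 h at 37 C; add CellTiter-Fluor; after 30 min read fluorescence.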

[17] = qHTS assay to identify small molecule antagonists of the estrogen related receptor (ERR) signaling pathway (AID 1224819)
Method in brief: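 Compounds dissolved in DMSO were pin-transferred onto ERR cells that had been plated 6 h earlier, and cells were then incubated 18 h at 37 C; signal was luciferase luminescence via One-Glo.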

[18] = qHTS assay to identify small molecule agonists of the estrogen related receptor (ERR) signaling pathway (AID 1224820)
Method in brief: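 Cells: ERR line from NTP, 2,000/well. Pre-incubation 6 h, 37 C/5% CO2. Compound (DMSO) pin transfer, 18 h 37 C. One-Glo, 30 min RT, luminescence.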

[19] = qHTS assay to identify small molecule agonists of the estrogen related receptor signaling pathway with the pleiotropic PPARgamma coactivator (PGC) (AID 1224823)
Method in brief: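 Steps: plate PGC/ERR cells at 2,000 cells/well; incubate 6 h, 37 C/5% CO2; pin-transfer compounds (DMSO); incubate 18 h, 37 C; add One-Glo; 30 min RT; read luminescence.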

Luciferin 4-monooxygenase (Photinus pyralis), sequence (P08659 whole entry, looked up): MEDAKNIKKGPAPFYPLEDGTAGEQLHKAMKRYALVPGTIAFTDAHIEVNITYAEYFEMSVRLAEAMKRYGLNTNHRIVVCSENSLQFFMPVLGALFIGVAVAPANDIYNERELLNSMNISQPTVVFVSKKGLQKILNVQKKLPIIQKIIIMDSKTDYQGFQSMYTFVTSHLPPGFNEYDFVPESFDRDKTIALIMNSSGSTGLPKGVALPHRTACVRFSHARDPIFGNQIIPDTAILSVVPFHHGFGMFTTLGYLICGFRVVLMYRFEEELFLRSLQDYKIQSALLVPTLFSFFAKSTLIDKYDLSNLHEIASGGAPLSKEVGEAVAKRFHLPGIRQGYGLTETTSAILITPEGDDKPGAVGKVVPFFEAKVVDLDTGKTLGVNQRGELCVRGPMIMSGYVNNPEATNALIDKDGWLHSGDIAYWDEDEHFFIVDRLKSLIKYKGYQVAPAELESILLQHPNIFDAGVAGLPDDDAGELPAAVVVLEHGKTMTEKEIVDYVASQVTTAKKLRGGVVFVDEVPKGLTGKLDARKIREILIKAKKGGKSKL
Retinoic acid receptor RXR-alpha (Homo sapiens), sequence (P19793 whole entry, looked up): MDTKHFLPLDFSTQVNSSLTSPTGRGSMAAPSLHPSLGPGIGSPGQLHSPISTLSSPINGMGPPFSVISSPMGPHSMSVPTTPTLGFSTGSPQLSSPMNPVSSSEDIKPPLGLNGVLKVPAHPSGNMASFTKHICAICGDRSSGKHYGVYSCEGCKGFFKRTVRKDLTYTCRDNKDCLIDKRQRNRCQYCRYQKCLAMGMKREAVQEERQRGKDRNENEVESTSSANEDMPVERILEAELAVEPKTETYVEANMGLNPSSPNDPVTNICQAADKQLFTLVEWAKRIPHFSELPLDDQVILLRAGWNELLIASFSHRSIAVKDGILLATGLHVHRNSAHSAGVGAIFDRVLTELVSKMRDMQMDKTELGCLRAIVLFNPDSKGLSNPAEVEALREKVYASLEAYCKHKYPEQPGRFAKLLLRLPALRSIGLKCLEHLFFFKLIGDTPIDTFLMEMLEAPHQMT

Structure (SMILES) | Potency [1] | Potency [2] | Potency [3] | Potency [4] | Potency [5] | Potency [6] | Potency [7] | Potency [8] | Potency [9] | Potency [10] | Potency [11] | Potency [12] | Potency [13] | Potency [14] | Potency [15] | Potency [16] | Potency [17] | outcome [18] | outcome [19]
CCN(CC)CCSC(=O)C(c1ccccc1)c1ccccc1 | inactive | inactive | inactive | inactive | inactive | inactive | inactive | 26.6 µM (active) | inactive | inactive | inactive | inactive |  |  |  |  |  |  | 
Cc1cn[nH]c1 | inactive | inactive | inactive |  | inactive | inactive | inactive | inactive | inactive | inactive | inactive | inactive | inactive | inactive | inactive | inactive |  |  | 
CCNc1nc(NC(C)CC)nc(OC)n1 (stereo not given) | inactive | inactive | inactive |  | inactive | inactive | inactive | inactive |  | inactive | inactive | inactive | inactive |  |  |  |  |  | 
CC(=O)Oc1ccc(C2(c3ccc(OC(C)=O)cc3)C(=O)Nc3ccccc32)cc1 | inactive | inactive | inactive | inactive |  | inactive | inactive |  |  | inactive | inactive | inactive |  | inactive |  |  |  |  | 
Cc1ccc2ccc3cccc4ccc1c2c34 | inactive | inactive | inactive |  | inactive |  | inactive | inactive | inactive | inactive | 35.5 µM (active) | inactive | inactive |  |  |  |  |  | 
CCCCOc1ccc(C(=O)CCN2CCCCC2)cc1 | inactive | inactive | 26.6 µM (active) |  | inactive |  | inactive |  |  | inactive |  |  | inactive |  |  |  |  |  | 
C/C=C/C=N/NC(=O)c1ccncc1 | inactive | inactive | inactive | inactive | inactive | inactive | inactive | inactive | inactive | inactive | inactive | inactive |  |  |  |  |  |  | 
CC(C)(C)C1=CC(=O)C=C(C(C)(C)C)C1=O | inactive | inactive | inactive |  | inactive |  | inactive | inactive | inactive | inactive | inactive | inactive | inactive | inactive |  |  |  |  | 
O=C(O)c1cccc(Cl)n1 | inactive | inactive | inactive |  | inactive | inactive | inactive | inactive |  | inactive | inactive | inactive | inactive |  |  |  |  |  | 
CN(C)c1ccc(N=Nc2ccccc2C(=O)O)cc1 | inactive | inactive | 13.7 µM (active) | 12.2 µM (active) |  |  | inactive | inactive | 1.09 µM (active) | 48.6 µM (active) | 3.17 µM (active) |  |  |  |  |  |  |  | 
O=C1NCCN1CCN1CCC(c2cn(-c3ccc(F)cc3)c3ccc(Cl)cc23)CC1 | inactive | inactive | inactive | 26.6 µM (active) |  | 21.3 µM (active) |  | 26.6 µM (active) |  | 26.6 µM (active) | inactive | 11.9 µM (active) |  |  |  |  |  |  | 
CCN(CC)CCNc1ccc(CO)c2sc3ccccc3c(=O)c12 | inactive | inactive | inactive |  | inactive |  | inactive |  | inactive | 13.3 µM (active) | inactive | 7.5 µM (active) | inactive |  |  |  |  |  | 
CCC(=O)OCCc1ccccc1 | inactive | inactive | inactive |  | inactive | inactive | inactive |  |  | inactive | inactive | inactive |  |  |  |  |  |  | 
CCCCCCCC/C=C\CCCCCCCC(=O)NCc1ccc(O)c(OC)c1 | inactive | inactive | inactive | inactive | inactive | inactive | inactive | inactive |  | inactive | inactive | inactive |  | inactive | inactive | inactive | inactive | inactive | inactive
NC1(c2ccc(-c3nc4ccn5c(=O)[nH]nc5c4cc3-c3ccccc3)cc2)CCC1 | inactive | inactive | 29.8 µM (active) | 0.596 µM (active) |  | 21.3 µM (active) |  | 11.9 µM (active) |  | 13.3 µM (active) | inactive |  |  |  |  |  |  |  | 
CCC(C)(C)c1cc(O)c(C(C)(C)CC)cc1O | 3.89 µM (active) | inactive | 24.3 µM (active) | 24.3 µM (active) | inactive |  | inactive |  |  |  |  |  | inactive | inactive |  |  |  |  | 
O=C1NC2CCCCN2C12CCN(CCCN1c3ccccc3CCc3ccc(Cl)cc31)CC2 (stereo not given) | inactive | inactive |  | 23.7 µM (active) |  | 21.3 µM (active) |  | 29.8 µM (active) |  | 29.8 µM (active) | inactive |  |  |  |  |  |  |  | 
C=CC(=C)CCC=C(C)C | inactive | inactive | inactive |  | inactive | inactive | inactive |  |  | inactive | inactive | inactive |  |  |  |  |  |  | 
CCCCCCCC/C=C\CCCCCCCC(=O)N(C)CC(=O)O | inactive | 54.9 µM (active) |  | inactive | 30.9 µM (active) |  |  |  |  |  |  | inactive |  |  |  |  |  |  | 
CCOC(=O)COc1ccc(C)cc1 | inactive |  | inactive | inactive | inactive | inactive | inactive | inactive |  | inactive |  | inactive | inactive | inactive |  |  |  |  | 
O=C(Nc1ccc(Cl)c(Cl)c1)c1cc(Cl)cc(Cl)c1O | 19.5 µM (active) |  | 9.69 µM (active) | 2.17 µM (active) |  | 19.5 µM (active) |  | inactive |  | 3.06 µM (active) | 3.99 µM (active) |  |  |  |  |  |  |  | 
